Shown are actives, neighbours in structure and some others; about 11% of the full set was active somewhere.
HEK293 tox = Cytotoxic Profiling in HEK 293 Cell Line of Diverse Libraries Using Quantitative High-Throughput Screening; AID 1345083, 2018; 6.6% of 94,000 active; Potency, µM (top dose mostly 115 µM), without a hit: top-dose activity change, negative = cytotoxicity, hits mostly inhibitors; HEK 293 viability, ATP luminescence (CellTiter-Glo), 48-72 h; also: nearly all actives have a fitted effect of over 60% in size
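Viability of HEK 293 cells, plated at 250 cells/well, was judged by cellular ATP after compound treatment for 48 or 72 hr. Luminescence was imaged 10 min after CellTiter-Glo addition at room temperature.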
NPR1 antag = Natriuretic polypeptide receptor (hNpr1) antagonism - Primary qHTS. 1.6% of 76,000 active. Potency, µM (top dose mostly 46.3 µM), without a hit: at the highest dose activity change, negative = inhibition, most hits filed as inhibitors. Atrial natriuretic peptide receptor 1 (Homo sapiens), P16066. HEK293 hNpr1 GloSensor cGMP, ANP-stimulated luminescence. AID 1347048, 2019; calls by dose curve; also: nearly all actives have a fitted effect of over 60% in size
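Compound pre-incubated 30 min at room temperature on GloSensor-loaded HEK293 cells stably carrying hNpr1 and the pGS-40F cGMP biosensor. Stimulation uses hNppA at 0.1 nM final; luminescence is taken at baseline and 20 min post-agonist.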
3T3 cytotox = Cytotoxic Profiling in NIH 3T3 Cell Line of Diverse Libraries Using Quantitative High-Throughput Screening. NIH 3T3 viability, CellTiter-Glo ATP luminescence, 48-72 h. AID 1345082, 2018. 4.3% of 94,000 active. Potency, µM (highest dose often 96.7 µM), for inactives: top-dose activity change, negative = cytotoxicity, usual class: inhibitors; also: nearly all actives have a fitted effect of over 55% in size
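Cells were seeded at 400 per well, treated with pin-transferred compound, and kept 48 or 72 hr at 37 °C before CellTiter-Glo addition and luminescence imaging of cellular ATP.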
Luciferase inh = Firefly luciferase inhibition profiling of diverse chemical library using quantitative high-throughput screening | Luciferin 4-monooxygenase (Photinus pyralis), P08659 | purified P. pyralis luciferase, luminescence, biochemical | Potency, µM (doses to about 115 µM), actives largely listed as inhibitors | 2.5% of 76,000 active; also: nearly all actives have a fitted effect of over 65% in size
Target sequence (P08659 whole entry, looked up): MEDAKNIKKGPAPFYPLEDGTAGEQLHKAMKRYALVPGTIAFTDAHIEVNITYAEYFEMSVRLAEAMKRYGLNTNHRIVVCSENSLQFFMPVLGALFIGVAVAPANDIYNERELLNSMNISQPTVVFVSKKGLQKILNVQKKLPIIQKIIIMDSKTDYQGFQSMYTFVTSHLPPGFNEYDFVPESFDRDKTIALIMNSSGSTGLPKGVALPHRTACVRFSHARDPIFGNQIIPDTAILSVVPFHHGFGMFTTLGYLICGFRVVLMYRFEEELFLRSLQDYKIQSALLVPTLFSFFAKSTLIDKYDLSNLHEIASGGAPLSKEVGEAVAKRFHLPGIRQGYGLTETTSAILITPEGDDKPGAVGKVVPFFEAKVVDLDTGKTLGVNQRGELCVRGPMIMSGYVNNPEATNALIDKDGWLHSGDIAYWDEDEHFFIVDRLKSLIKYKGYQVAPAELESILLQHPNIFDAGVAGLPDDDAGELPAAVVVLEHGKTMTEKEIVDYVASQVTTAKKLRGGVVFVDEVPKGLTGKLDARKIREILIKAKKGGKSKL
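Inhibitors were tested against purified firefly luciferase in a biochemical, low-substrate format (both substrates at 10uM) and luminescence measured with a CCD imager.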
* = called active by the depositor; i = inactive; ? = inconclusive; . = no result shown; [ ] = another dose, or the depositor's remark. Unless noted, calls follow the shape of the dose curve; as a rule, active = well fitted curve in the direction sought with a large enough effect; inconclusive = small, poorly fitted or top-dose-only effect, or another doubt; inactive = no such curve, though single readings can be large; an effect the other way counts as inactive or inconclusive. % is scaled to controls: 0 for no effect and ±100 for the full control effect; potency is read from the fitted curve at half-maximal effect.

SMILES	HEK293 tox	NPR1 antag	3T3 cytotox	Luciferase inh
N#Cc1ccc(S(=O)(=O)N2CCCCCCNC(=O)[C@@H]3CCC[C@@H]32)cc1	?	3.5%	?	i
COc1ccc(-c2ccnc3nc(CCc4ccc(OC)c(OC)c4)nn23)c(F)c1	44.7µM*	-19.2%	-28.9%	i
O=C1CC(c2ccccc2)N(Cc2ccncc2)CCCN(Cc2ccccn2)CCN1 (centres undefined)	?	2.1%	-24.8%	i
COc1cccc(CN2C(=O)OC3(CCN(C(=O)c4ccn(C)n4)CC3)C2(C)c2cccnc2)c1 (centres undefined)	-21.2%	1.0%	35.5µM*	i
COC(=O)c1ccccc1NC(=O)Cn1cccc1-c1nc(-c2ccc(OC)c(F)c2)no1	11.4%	1.0%	3.8%	i
COc1ccccc1-c1cccc(C(=O)N2CCN([S+](=O)([O-])c3c(C)noc3C)CC2)c1	?	.	-25.9%	.
O=C(c1cn[nH]c1-c1ccc(F)cc1)N1CCC(OCCOc2ccccc2)CC1	50.1µM*	.	?	.
O=C1N(c2ccccc2)c2ccccc2C12CCN(Cc1ccc(C(F)(F)F)cc1)C2 (centres undefined)	50.1µM*	.	?	.
O=C1Nc2ccccc2CC12CCN2Cc1cccc2ccccc12 (centres undefined)	?	-6.6%[70.6 µM]	89.1µM*	i
COc1ccc(C(=O)NC2CCN(c3ccc4nnc(C)n4n3)C2)cc1 (centres undefined)	-12.3%	.	?	.
C#CCNC(=O)c1nc(-c2cc(Cl)cc(Cl)c2)c2ccccn12	63.1µM*	-0.8%[70.6 µM]	-5.7%[138 µM]	i
COc1ccccc1-c1cc2c(ccn2CC2CCN([S+](C)(=O)[O-])CC2)c(N2CCOCC2)n1	?	-5.5%	?	i
Cc1noc(-c2cn(C3CCN(C(=O)c4ccc5c(c4)OCO5)C3)nn2)n1 (centres undefined)	-0.2%	-6.2%	-8.8%	i
COc1ccc(CN2CC3(CCN(C(=O)c4cc(-c5ccc(F)cc5)n[nH]4)CC3)C2=O)cc1	89.1µM*	-14.7%	?	i
CCOC(=O)C1(Cc2ccccc2C(F)(F)F)CCN(Cc2ccccn2)CC1	39.8µM*	-1.3%	?	i
COc1cccc(-c2ccc(C(=O)O)cc2)c1	-10.4%[230 µM]	.	-12.9%[174 µM]	.
CN1CCC(NC[C@H]2O[C@H](Cc3cc(-c4ccccc4)on3)CC[C@@H]2O)CC1	?	-20.0%[70.6 µM]	?	i
CNC(=O)c1cc(C)nc2onc(C3CCN(C(=O)OC)CC3)c12	-9.8%[172 µM]	.	-19.6%[138 µM]	.
Cc1ccc(Nc2ccnc(N3CCC(C(=O)NCC4CC4)CC3)n2)cc1	?	.	31.6µM*	.
Cc1nc2cnccn2c1C(=O)NCc1cccs1	2.2%[172 µM]	.	-21.7%[138 µM]	.
Cc1cc(=O)n(CC(=O)Nc2ccc(C)c(Cl)c2)c(N2CCC(C)CC2)n1	31.6µM*	?	?	i
COc1ccc(-c2cnc3n[nH]c(-c4ccc(F)cc4C)c3n2)cc1OC	28.2µM*	-11.2%[70.6 µM]	28.2µM*	i
COc1cccc(-c2ccc(C(=O)NCCNC(=O)Nc3ccc(C)c(F)c3)cc2)c1	-6.7%	.	-23.1%	.
Cn1cccc1C(=O)N1CCC(c2noc(COc3ccc(F)cc3)n2)CC1	?	?	?	i
CCc1cccc(NC(=O)c2ccc3c(c2)N(C)C2CCCN2C3=O)c1 (centres undefined)	?	0.0%	?	25.1µM*
SMILES	HEK293 tox	NPR1 antag	3T3 cytotox	Luciferase inh
OCC1CN(Cc2ccc(Br)cc2)CC12CCNCC2 (centres undefined)	39.8µM*	-5.3%	39.8µM*	i
O=C1OC[C@@H]2CCN(Cc3ccccc3Cl)Cc3ccc(F)cc3N12	70.8µM*	-1.5%[70.6 µM]	-24.1%[174 µM]	i
Cc1c(CC(=O)NC(C)C)c2c(n1Cc1ccccc1F)CCCC2=O	?	-7.5%	-4.3%	44.7µM*
COc1ccccc1Cn1c(=O)c(C(=O)N2CCN(C(=O)C3CCCC3)CC2)nc2cccnc21	?	.	-29.0%	.
Cn1nc(C2CC2)n(C2CCN(C(=O)c3ccsc3)CC2)c1=O	1.6%	.	-28.4%	.
O=C(c1ccc(Cl)cc1)N1CCOC(CN(C(=O)c2ccc(F)cc2)C2CCCC2)C1 (centres undefined)	44.7µM*	-16.9%	?	i
COc1ccc(F)cc1-c1ccc(CN2CCC(NC(=O)NC3CCCC3)C2)cc1 (centres undefined)	20µM*	.	12.6µM*	.
CN(c1ccccc1)c1ccc2nnc(-c3ccccn3)n2n1	?	2.1%[70.6 µM]	?	?
COc1ccc(C)cc1NC(=O)N1c2ccccc2CC1c1nc(C2CC2)no1 (centres undefined)	-28.9%	0.5%	?	i
O=C(COc1ccccc1)N[C@H]1CO[C@H]2[C@@H]1OC[C@@H]2n1cc(CC2CCCCC2)nn1	-10.9%[172 µM]	6.3%[70.6 µM]	39.8µM*	i
Cc1noc2c(-c3cccnc3NC3CCC(O)CC3)cc(-c3ccccc3)nc12 (centres undefined)	?	2.6%[70.6 µM]	?	i
CN(C)[S+](=O)([O-])c1ccc2c(c1)OCCN(Cc1ccccc1Cl)C2	?	-29.6%[70.6 µM]	56.2µM*	i
Cn1c(=O)c2c(ncn2CC(=O)N2CCC(CCOc3ccc(F)cc3)C2)n(C)c1=O (centres undefined)	89.1µM*	-30.3%	-24.1%	i
CCc1ccc(NC(=O)Cn2c(N3CCc4ccccc4C3)nc(C)cc2=O)cc1	?	-17.3%	?	i
O=C(NC[C@H]1Cn2c(-c3cccc(Cl)c3)cnc2CO1)Nc1ccccc1	100µM*	?	?	i
O=C(c1ccc(Cl)nc1)N1CCN(C(=O)c2nc3cccnc3n(Cc3ccccc3)c2=O)CC1	-21.4%	.	-27.2%	.
O=C(NCCNC(=O)c1ccc(-c2cncnc2)cc1)Nc1ccc(Cl)cc1	?	.	-9.0%	.
COc1cccc(C(=O)N2CCC(C(=O)N3CCC4(CC3)CC(=O)Nc3ccccc3O4)C2)c1 (centres undefined)	-21.1%	.	-14.3%	.
COc1ccc(-c2cnc3[nH]cc(CC(=O)N(C)C)c3c2)cc1	?	?	12.6µM*	22.4µM*
N#Cc1ccc(CN2CCC3(COc4ccccc4C(=O)N3)C2)cc1 (centres undefined)	63.1µM*	?	31.6µM*	i
CCN1c2cc(C(=O)Nc3cccc(C(C)C)c3)ccc2C(=O)N2CCCCCC21 (centres undefined)	28.2µM*	-6.4%	31.6µM*	i
Cc1nc(-c2cccc(Cl)c2)n(CC(=O)Nc2ccccc2)c(=O)c1CCO	44.7µM*	-11.3%	?	i
COc1cc(OC)cc(OCc2nc3c(n2Cc2ccccc2)C(=O)N(Cc2ccccc2F)CCN3)c1	31.6µM*	-20.8%	?	i
COc1ccc(-c2ccc3ncc(Nc4ccc(OC)c(OC)c4)n3n2)cn1	?	-14.8%[70.6 µM]	?	?
O=C(Nc1cccc(Cl)c1)C1CCc2nnc(C3CC3)n21 (centres undefined)	-9.1%	.	-17.1%	.
